{"source": "PubChem BioAssay (NCATS)", "note": "Values without a mark were called inactive. Inconclusive results are not listed. Activity calls are given as the source filed them. The call rests on the fitted dose curve; in most records, active means well fitted inhibition curve with a large enough effect; inconclusive means small, poorly fitted or top-dose-only effect; inactive means no such curve, though single readings can be large or run the other way.", "data": [{"test": "qHTS assay for measurement of the activity of small molecule inhibitors on Zika virus induced Caspase-3 activity in human iPSC derived neural progenitor cells (hNPCs) (AID 1224857); further: % of control where 0% means no effect; nearly all actives have a fitted effect of over 65% in size", "conditions": "hNPCs ZIKV-induced caspase-3/7, Caspase-Glo luminescence, 6 h; series mostly up to 45.7 µM; activity change, negative = inhibition: at the top concentration", "how_it_was_run": "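In medium with heparin 2 ug/ml and cyclopamine 2 uM, hNPCs (350 cells/well) received compound for one hour and then Zika virus at 2 FFU/cell; caspase activity was measured by Caspase-Glo 3/7 luminescence 6 h post-infection.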", "units": {"activity change, negative = inhibition": "%"}, "values": [{"smiles": "OCc1cc(C(O)CNCCCCCCOCCCCc2ccccc2)ccc1O", "note": "(stereo not drawn)", "activity change, negative = inhibition": -17.1}, {"smiles": "CC(C)(C)[C@]1(O)CCN2C[C@H]3c4ccccc4CCc4cccc(c43)[C@@H]2C1", "outcome": "inactive"}, {"smiles": "Cc1c(O)cccc1C(=O)N[C@@H](CSc1ccccc1)[C@H](O)CN1C[C@H]2CCCC[C@H]2C[C@H]1C(=O)NC(C)(C)C", "outcome": "inactive"}, {"smiles": "Nc1cc(=O)[nH]c(N)n1", "outcome": "inactive"}, {"smiles": "CN(C)CCOC(C)(c1ccccc1)c1ccccn1", "note": "(stereo not drawn)", "outcome": "inactive"}, {"smiles": "CC(C(O)c1ccc(O)cc1)N1CCC(Cc2ccccc2)CC1", "note": "(stereo not drawn)", "outcome": "inactive"}, {"smiles": "C[C@]12C[C@H](O)[C@H]3[C@@H](CCC4=CC(=O)CC[C@@]43C)[C@@H]1CC[C@@H]2C(=O)CO", "outcome": "inactive"}, {"smiles": "CNCCC(Oc1ccc(C(F)(F)F)cc1)c1ccccc1", "note": "(stereo not drawn)", "outcome": "inactive"}, {"smiles": "CC(C)(C(=O)O)c1ccc(C(O)CCCN2CCC(C(O)(c3ccccc3)c3ccccc3)CC2)cc1", "note": "(stereo not drawn)", "activity change, negative = inhibition": -8.73}, {"smiles": "CCN(CC)C(C)CN1c2ccccc2Sc2ccccc21", "note": "(stereo not drawn)", "outcome": "inactive"}, {"smiles": "CC(C)(C)c1onc(OCP(=O)(O)O)c1CC(N)C(=O)O", "note": "(stereo not drawn)", "activity change, negative = inhibition": -14.2}, {"smiles": "CN(C)CCCN1c2ccccc2Sc2ccc(Cl)cc21", "outcome": "inactive"}, {"smiles": "CC(CN1c2ccccc2Sc2ccccc21)N(C)C", "note": "(stereo not drawn)", "outcome": "inactive"}, {"smiles": "CNCC(O)c1ccc(O)c(O)c1", "note": "(stereo not drawn)", "outcome": "inactive"}, {"smiles": "OCCN1CCN(CCCN2c3ccccc3Sc3ccc(Cl)cc32)CC1", "outcome": "inactive"}, {"smiles": "N=c1c[n+](N2CCOCC2)[n-]o1", "outcome": "inactive"}, {"smiles": "CN(C)CCC=C1c2ccccc2CCc2ccccc21", "outcome": "inactive"}, {"smiles": "CCN(CC)CCOC(=O)C1(C2CCCCC2)CCCCC1", "outcome": "inactive"}, {"smiles": "CC[C@H]1CN2CCc3cc(OC)c(OC)cc3[C@@H]2C[C@@H]1C[C@H]1NCCc2cc(OC)c(OC)cc21", "outcome": "inactive"}, {"smiles": "CC1=C(CC(=O)O)c2cc(F)ccc2/C1=C\\c1ccc(S(C)(=O)=O)cc1", "outcome": "inactive"}, {"smiles": "C[C@H](NC(CCc1ccccc1)C(=O)O)C(=O)N1CCC[C@H]1C(=O)O", "note": "(stereo partly drawn)", "outcome": "inactive"}, {"smiles": "CC(CN(C)C)CN1c2ccccc2CCc2ccccc21", "note": "(stereo not drawn)", "outcome": "inactive"}, {"smiles": "CC(C)NC[C@H](O)c1ccc(O)c(O)c1", "outcome": "inactive"}, {"smiles": "NC1[C@H]2CN(c3nc4c(cc3F)c(=O)c(C(=O)O)cn4-c3ccc(F)cc3F)C[C@@H]12", "note": "(stereo partly drawn)", "outcome": "inactive"}, {"smiles": "CN(C)CCCN1c2ccccc2CCc2ccccc21", "outcome": "inactive"}, {"smiles": "CC(=O)OCC(=O)[C@@]1(O)CC[C@H]2[C@@H]3CCC4=CC(=O)CC[C@]4(C)[C@H]3C(=O)C[C@@]21C", "outcome": "inactive"}, {"smiles": "CC1=C(/C=C/C(C)=C/C=C/C(C)=C/C(=O)O)C(C)(C)CCC1", "outcome": "inactive"}, {"smiles": "NC(=O)c1ncn([C@@H]2O[C@H](CO)[C@@H](O)[C@H]2O)n1", "outcome": "inactive"}, {"smiles": "CC(C)C(=O)c1c(C(C)C)nn2ccccc12", "outcome": "inactive"}, {"smiles": "NC(N)=NCCC[C@H](N)C(=O)O", "outcome": "inactive"}, {"smiles": "C=Cc1c(C)c2cc3[nH]c(cc4nc(cc5nc(cc1[nH]2)C(C)=C5CCC(=O)O)C(CCC(=O)O)=C4C)c(C)c3C=C", "activity change, negative = inhibition": -5.14}, {"smiles": "O=C1N=C(O)CN1/N=C/c1ccc(-c2ccc([N+](=O)[O-])cc2)o1", "activity change, negative = inhibition": -2.39}, {"smiles": "CC(C)c1c(C(=O)Nc2ccccc2)c(-c2ccccc2)c(-c2ccc(F)cc2)n1CC[C@@H](O)C[C@@H](O)CC(=O)O", "outcome": "inactive"}]}, {"test": "qHTS assay for measurement of the activity of small molecule inhibitors on Zika virus induced Caspase-3 activity in human astrocytoma cells (AID 1224859);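 further: plate controls were ZIKV-infected untreated cells for no effect and uninfected cells for full effect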", "conditions": "SNB-19 ZIKV-induced caspase-3/7, luminescence, 6 h; series mostly up to 45.7 µM; activity change, negative = inhibition: at the top concentration", "how_it_was_run": "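A cell-based luminescent caspase-3/7 assay used SNB-19 cells infected with ZIKV (2 FFU/cell) for 6 h following 1 h compound pretreatment.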", "units": {"activity change, negative = inhibition": "%"}, "values": [{"smiles": "OCc1cc(C(O)CNCCCCCCOCCCCc2ccccc2)ccc1O", "note": "(stereo not drawn)", "outcome": "inactive"}, {"smiles": "CC(C)(C)[C@]1(O)CCN2C[C@H]3c4ccccc4CCc4cccc(c43)[C@@H]2C1", "outcome": "inactive"}, {"smiles": "Cc1c(O)cccc1C(=O)N[C@@H](CSc1ccccc1)[C@H](O)CN1C[C@H]2CCCC[C@H]2C[C@H]1C(=O)NC(C)(C)C", "activity change, negative = inhibition": -10.2}, {"smiles": "Nc1cc(=O)[nH]c(N)n1", "outcome": "inactive"}, {"smiles": "CN(C)CCOC(C)(c1ccccc1)c1ccccn1", "note": "(stereo not drawn)", "outcome": "inactive"}, {"smiles": "CC(C(O)c1ccc(O)cc1)N1CCC(Cc2ccccc2)CC1", "note": "(stereo not drawn)", "outcome": "inactive"}, {"smiles": "CNCCC(Oc1ccc(C(F)(F)F)cc1)c1ccccc1", "note": "(stereo not drawn)", "outcome": "inactive"}, {"smiles": "CC(C)(C(=O)O)c1ccc(C(O)CCCN2CCC(C(O)(c3ccccc3)c3ccccc3)CC2)cc1", "note": "(stereo not drawn)", "outcome": "inactive"}, {"smiles": "CCN(CC)C(C)CN1c2ccccc2Sc2ccccc21", "note": "(stereo not drawn)", "outcome": "inactive"}, {"smiles": "CN(C)CCCN1c2ccccc2Sc2ccc(Cl)cc21", "outcome": "inactive"}, {"smiles": "CC(CN1c2ccccc2Sc2ccccc21)N(C)C", "note": "(stereo not drawn)", "outcome": "inactive"}, {"smiles": "CN(C)CCC=C1c2ccccc2CCc2ccccc21", "outcome": "inactive"}, {"smiles": "CCN(CC)CCOC(=O)C1(C2CCCCC2)CCCCC1", "outcome": "inactive"}, {"smiles": "CC[C@H]1CN2CCc3cc(OC)c(OC)cc3[C@@H]2C[C@@H]1C[C@H]1NCCc2cc(OC)c(OC)cc21", "outcome": "inactive"}, {"smiles": "CC1=C(CC(=O)O)c2cc(F)ccc2/C1=C\\c1ccc(S(C)(=O)=O)cc1", "outcome": "inactive"}, {"smiles": "C[C@H](NC(CCc1ccccc1)C(=O)O)C(=O)N1CCC[C@H]1C(=O)O", "note": "(stereo partly drawn)", "activity change, negative = inhibition": -5.84}, {"smiles": "CC(C)NC[C@H](O)c1ccc(O)c(O)c1", "outcome": "inactive"}, {"smiles": "NC1[C@H]2CN(c3nc4c(cc3F)c(=O)c(C(=O)O)cn4-c3ccc(F)cc3F)C[C@@H]12", "note": "(stereo partly drawn)", "activity change, negative = inhibition": -6.64}, {"smiles": "CN(C)CCCN1c2ccccc2CCc2ccccc21", "outcome": "inactive"}, {"smiles": "CC(=O)OCC(=O)[C@@]1(O)CC[C@H]2[C@@H]3CCC4=CC(=O)CC[C@]4(C)[C@H]3C(=O)C[C@@]21C", "outcome": "inactive"}, {"smiles": "CC1=C(/C=C/C(C)=C/C=C/C(C)=C/C(=O)O)C(C)(C)CCC1", "outcome": "inactive"}, {"smiles": "CC(C)C(=O)c1c(C(C)C)nn2ccccc12", "outcome": "inactive"}, {"smiles": "NC(N)=NCCC[C@H](N)C(=O)O", "outcome": "inactive"}, {"smiles": "O=C1N=C(O)CN1/N=C/c1ccc(-c2ccc([N+](=O)[O-])cc2)o1", "outcome": "inactive"}, {"smiles": "CC(C)c1c(C(=O)Nc2ccccc2)c(-c2ccccc2)c(-c2ccc(F)cc2)n1CC[C@@H](O)C[C@@H](O)CC(=O)O", "activity change, negative = inhibition": 7.6}]}]}
